Assay results reported in the supplement of paper PMC12645437, “Orthogonal IMiD-Degron Pairs Induce Selective Protein Degradation in Cells” (ACS Chemical Biology, 2025).
In all, about 8,300 sequences were measured (“log2 fold change of degron read counts, EGFP-low vs EGFP+ sorted cells (limma voom), compound-induced degradation”: median about -1.1, highest 2% from about 3.2 on). The sample holds the highest values, similar sequences and a random draw of the others, so the mix is not that of the screen.

T1: CRBN, Q96SW2
T1 chain: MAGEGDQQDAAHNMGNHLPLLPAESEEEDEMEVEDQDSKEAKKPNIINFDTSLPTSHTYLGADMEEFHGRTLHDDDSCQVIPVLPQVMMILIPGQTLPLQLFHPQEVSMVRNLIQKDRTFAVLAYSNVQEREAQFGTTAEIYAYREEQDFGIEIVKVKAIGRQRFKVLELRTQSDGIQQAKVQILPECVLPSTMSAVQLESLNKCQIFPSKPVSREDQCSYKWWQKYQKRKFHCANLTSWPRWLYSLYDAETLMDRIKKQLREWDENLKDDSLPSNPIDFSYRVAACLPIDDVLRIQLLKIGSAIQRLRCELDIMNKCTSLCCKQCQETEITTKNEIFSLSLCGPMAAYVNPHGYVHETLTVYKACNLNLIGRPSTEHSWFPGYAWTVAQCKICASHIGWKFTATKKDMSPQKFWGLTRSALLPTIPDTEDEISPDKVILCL

B1: 46F_47R_49E_50I_52G_53R_54H_55F_67L_, Q9UKT9 (peptide)
chain: FRCEICGRHFTQKGNLLRHIKL
B2: 46F_47L_49E_50V_52G_53A_54Y_55F_67L_, Q9UKT9 (peptide)
chain: FLCEVCGAYFTQKGNLLRHIKL
B3: 46F_47N_49N_50Q_52G_53R_54W_55F_67L_, Q9UKT9 (peptide)
chain: FNCNQCGRWFTQKGNLLRHIKL
B4: 46L_47L_49N_50Q_52G_53F_54P_55C_67L_, Q9UKT9 (peptide)
chain: LLCNQCGFPCTQKGNLLRHIKL
B5: 46F_47E_49E_50V_52G_53A_54M_55F_67L_, Q9UKT9 (peptide)
chain: FECEVCGAMFTQKGNLLRHIKL
B6: 46F_47A_49E_50V_52G_53A_54M_55F_67L_, Q9UKT9 (peptide)
chain: FACEVCGAMFTQKGNLLRHIKL
B7: 46F_47S_49E_50V_52G_53A_54M_55F_67L_, Q9UKT9 (peptide)
chain: FSCEVCGAMFTQKGNLLRHIKL
B8: 46F_47H_49E_50V_52G_53A_54M_55F_67L_, Q9UKT9 (peptide)
chain: FHCEVCGAMFTQKGNLLRHIKL
B9: 46F_47V_49E_50V_52G_53A_54M_55F_67L_, Q9UKT9 (peptide)
chain: FVCEVCGAMFTQKGNLLRHIKL
B10: 46F_47N_49E_50V_52G_53A_54M_55F_67L_, Q9UKT9 (peptide)
chain: FNCEVCGAMFTQKGNLLRHIKL
B11: 46F_47Y_49E_50V_52G_53A_54M_55F_67L_, Q9UKT9 (peptide)
chain: FYCEVCGAMFTQKGNLLRHIKL
B12: 46F_47Q_49E_50V_52G_53A_54M_55F_67L_, Q9UKT9 (peptide)
chain: FQCEVCGAMFTQKGNLLRHIKL
B13: 46F_47D_49E_50V_52G_53A_54M_55F_67L_, Q9UKT9 (peptide)
chain: FDCEVCGAMFTQKGNLLRHIKL
B14: 46F_47F_49E_50V_52G_53A_54M_55F_67L_, Q9UKT9 (peptide)
chain: FFCEVCGAMFTQKGNLLRHIKL
B15: 46F_47G_49E_50V_52G_53A_54M_55F_67L_, Q9UKT9 (peptide)
chain: FGCEVCGAMFTQKGNLLRHIKL
B16: 46F_47K_49E_50V_52G_53A_54M_55F_67L_, Q9UKT9 (peptide)
chain: FKCEVCGAMFTQKGNLLRHIKL
B17: 46L_47D_49E_50I_52G_53F_54L_55C_67L_, Q9UKT9 (peptide)
chain: LDCEICGFLCTQKGNLLRHIKL
B18: 46F_47A_49P_50Q_52G_53A_54F_55F_67L_, Q9UKT9 (peptide)
chain: FACPQCGAFFTQKGNLLRHIKL
B19: 46F_47W_49N_50Q_52G_53A_54E_55F_67L_, Q9UKT9 (peptide)
chain: FWCNQCGAEFTQKGNLLRHIKL
B20: 46F_47G_49E_50I_52G_53R_54G_55F_67L_, Q9UKT9 (peptide)
chain: FGCEICGRGFTQKGNLLRHIKL
B21: 46L_47G_49E_50I_52G_53F_54C_55C_67L_, Q9UKT9 (peptide)
chain: LGCEICGFCCTQKGNLLRHIKL
B22: 46F_47K_49E_50V_52G_53A_54H_55F_67L_, Q9UKT9 (peptide)
chain: FKCEVCGAHFTQKGNLLRHIKL
B23: 46L_47N_49P_50I_52G_53F_54N_55C_67L_, Q9UKT9 (peptide)
chain: LNCPICGFNCTQKGNLLRHIKL
B24: 46F_47T_49E_50V_52G_53A_54M_55F_67L_, Q9UKT9 (peptide)
chain: FTCEVCGAMFTQKGNLLRHIKL
B25: 46F_47C_49E_50V_52G_53A_54M_55F_67L_, Q9UKT9 (peptide)
chain: FCCEVCGAMFTQKGNLLRHIKL
B26: 46F_47W_49E_50V_52G_53A_54M_55F_67L_, Q9UKT9 (peptide)
chain: FWCEVCGAMFTQKGNLLRHIKL
B27: 46F_47Q_49N_50I_52G_53A_54N_55F_67L_, Q9UKT9 (peptide)
chain: FQCNICGANFTQKGNLLRHIKL
B28: 46F_47Y_49N_50Q_52G_53R_54C_55F_67L_, Q9UKT9 (peptide)
chain: FYCNQCGRCFTQKGNLLRHIKL

Biological target: T1, CRBN, Q96SW2
Test: log2 fold change of degron read counts, EGFP-low vs EGFP+ sorted cells (limma voom), compound-induced degradation; higher = more compound-induced degradation of the degron-EGFP fusion; degrons are variants of IKZF1/3 zinc finger 2; compound dose not given here
Settings: Jurkat, 18 h
[1] = compound: compound 19 (5-tert-butyl-thalidomide)
[2] = compound: compound 22 (5-morpholino-thalidomide)
[3] = compound: compound 33 (diphenyl IMiD analogue)
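Further: pooled lentiviral library of zinc finger degron-EGFP fusions in mCherry-positive Jurkat cells, FACS-sorted after compound exposure, with degron abundance counted by next-generation sequencing.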

Sequence	log2 fold change of degron read counts [1]	log2 fold change of degron read counts [2]	log2 fold change of degron read counts [3]	log2 fold change of degron read counts (compound: thalidomide)
B1	-2.34	-2.75	-1.24	-1.05
B2	-0.235	-1.51	0.35	0.301
B3	-2.05	-2.2	-1.98	-1.8
B4	-1.89	-1.87	-1.69	-1.84
B5	-1.4	-1.93	0.328	1.08
B6	3.25	1.34	0.261	-0.323
B7	2.43	1.36	1.15	0.408
B8	1.44	1.27	0.505	-0.808
B9	-0.335	1.3	1.8	2.05
B10	0.96	-0.745	-0.544	-0.743
B11	3.32	3.43	2.43	0.383
B12	-0.365	2.11	2.44	3.52
B13	-0.122	-0.858	0.0809	0.0891
B14	3.14	3.15	2	0.314
B15	3.32	2.09	1.16	-0.148
B16	-1.98	-3.85	-3.74	-1.96
B17	-0.807	-1.38	-0.989	-0.479
B18	-0.715	-2.49	-1.05	-1.87
B19	-1.48	-2.56	-2.24	-2.85
B20	-1.02	-2.46	-2.04	-2.19
B21	-0.15	-0.36	-0.974	-0.994
B22	-2.01	-3.17	-2.55	-1.68
B23	0.0324	-0.534	-0.051	0.589
B24	-0.151	0.976	1.67	1.62
B25	1.54	1.34	1.7	0.852
B26	3.14	3.46	2.23	0.316
B27	-0.813	0.399	1.05	3.08
B28	-1.93	-2.09	-1.97	-2.28
